Measured values published in PubChem BioAssay (NCATS).
Inconclusive results are not listed. Entries that show only a call come without a potency. Active and inactive are the calls of the source. Calls follow the shape of the dose curve; as a rule, active = well fitted cell-killing curve with a large enough effect; inconclusive = small, poorly fitted or top-dose-only effect, or effect the other way; inactive = no such curve, though single readings can be large or run the other way. Starred links: 1 amine or outer side, 2 acyl side, 3 side chain; linkers in the order of their positions; H or OH if unused. Positions of bridges follow the written chain, without caps; N, C: chain ends. Non-standard residues stand in square brackets, D forms with d. Residues, ends and D or L forms follow the SMILES beside them. Chains are numbered I, II in the order given. Actinocin(9to1) = Cc1c2oc3c(C)ccc(C(=O)[*:1])c3nc-2c(C(=O)[*:2])c(N)c1=O; NMeV = CN[CH](C(=O)O)C(C)C; Sar = CNCC(=O)O

Experiment: Quantitative High-Throughput drug screen in 47 multiple myeloma cell lines against the NCATS MIPE library collection: FR4_PLB cell viability assay (AID 1918924; also: nearly all actives have a fitted effect of over 35% in size)
Conditions: FR4_PLB myeloma cells viability, CellTiter-Glo ATP, 48 h; series mostly up to 45.8 µM
From the text: PI: Beverly A. Mock Ph.D.
Laboratory of Cancer Biology and Genetics,
Center for Cancer Research, National Cancer Institute,
National Institute of Health, Bethesda, Maryland
Drug resistance and disease progression are common in multiple myeloma (MM) patients, underscoring the need for new therapeutic combinations. […] We hypothesized that effective combinations would reduce MYC expression and enhance p16 activity. […] These preclinical data identify potentially useful drug combinations for evaluation in drug-resistant MM and reveal potential mechanisms of combined drug sensitivity.
Described herein is the primary MIPE qHTS used to cherrypick compounds. Validated compounds were then further tested for potential synergistic activiy.
[1] Peat TJ, Gaikwad SM, Dubois W, Gyabaah-Kessie N, Zhang S, Gorjifard S, Phyo Z, Andres M, Hughitt VK, Simpson RM, Miller MA, Girvin AT, Taylor A, Williams D, D'Antonio N, Zhang Y, Rajagopalan A, Flietner E, Wilson K, Zhang X, Shinn P, Klumpp-Thomas C, McKnight C, Itkin Z, Chen L, Kazandijian D, Zhang J, Michalowski AM, Simmons JK, Keats J, Thomas CJ, Mock BA. Drug combinations identified by high-throughput screening promote cell cycle transition and upregulate Smad pathways in myeloma. Cancer Lett. 2023 Aug 1;568:216284. doi: 10.1016/j.canlet.2023.216284. Epub 2023 Jun 24. PMID: 37356470; PMCID: PMC10408729.
SEQUENCE No. (e.g., 1, 2, 3, etc.); […] (e.g., Cells, Incubation, Reagent, etc.); VALUE and DESCRIPTION.
1; Cells; 5 uL; white, solid bottom 1536-well Greiner assay plate.
2; Compounds; 23 nL; Kalypsis pin tool (Wako USA) equipped with a 1536-well pin head to transfer to the assay plates.
3; Incubation; 48 hours; 37C incubation.
4; Reagent;5uL; CellTiter Glo (Promega).
5; Detector; 425V; Luminescence; Viewlux PerkinElmer.
NOTES (numbers refer to Sequence numbers above)
1. The cell-based screening methods employed in this study were like those previously published. Briefly, the corresponding myeloma cell lines were screened in 1,536-well plates with 500 cells, 5-uL per well for inhibition of cell viability (assessed by measuring ATP levels with CellTiterGlo).
2. NCATS MIPE 4.0 library of approved and investigational drugs were added using the Kalypsis pin tool. Wells treated with DMSO only for 100% viability and media only wells for 0% viability were used as controls.
3. The assay plates were covered and incubated for 48 hours in a 37C, 5% CO2 incubator with controlled humidity.
4. After 48 hours, CellTilter-GloTM luminescent substrate mix (Promega) reagent was added to the assay plate and plates we incubated for 5 min at room temperature.
5. Signal was measured as median relative luminescence units on a ViewLux (PerkinElmer) multiplate reader.
[1] Heske CM, Davis MI, Baumgart JT, Wilson K, Gormally MV, Chen L, Zhang X, Ceribelli M, Duveau DY, Guha R, Ferrer M, Arnaldez FI, Ji J, Tran HL, Zhang Y, Mendoza A, Helman LJ, Thomas CJ. Matrix Screen Identifies Synergistic Combination of PARP Inhibitors and Nicotinamide Phosphoribosyltransferase (NAMPT) Inhibitors in Ewing Sarcoma. Clin Cancer Res. 2017 Dec 1;23(23):7301-7311. doi: 10.1158/1078-0432.CCR-17-1121. Epub 2017 Sep 12. PMID: 28899971; PMCID: PMC6636827.
Potency is read from the fitted curve at half-maximal effect.

Row | SMILES | Potency
1 | N#Cc1c(C2CCNCC2)cc(-c2c(O)cccc2OCC2CC2)nc1N | 23500 nM (active)
2 | O=C1NC(=O)[C@@H](c2cn3c4c(cccc24)CCC3)[C@H]1c1c[nH]c2ccccc12 | 74.3 nM (active)
3 | C[C@@H]1CC[C@@]2(OC1)OC1CC3C4CC=C5CC(O)CCC5(C)C4CCC3(C)C1[C@@H]2C (stereo not given in full) | inactive
4 | C[C@H]1C[C@H]2[C@@H]3CCC4=CC(=O)C=C[C@]4(C)[C@@H]3C(=O)C[C@]2(C)[C@@]1(O)C(=O)CO | inactive
5 | CC(=O)OCC(=O)[C@@]12N=C(C)O[C@H]1C[C@H]1[C@@H]3CCC4=CC(=O)C=C[C@]4(C)[C@@H]3[C@@H](O)C[C@@]12C | inactive
6 | Cc1c2oc3c(C)ccc(C(=O)NC4C(=O)NC(C(C)C)C(=O)N5CCCC5C(=O)N(C)CC(=O)N(C)C(C(C)C)C(=O)OC4C)c3nc-2c(C(=O)NC2C(=O)NC(C(C)C)C(=O)N3CCCC3C(=O)N(C)CC(=O)N(C)C(C(C)C)C(=O)OC2C)c(N)c1=O (stereo not given) (I: TVP[Sar][NMeV] / II: TVP[Sar][NMeV]; ester I:1-I:C, II:1-II:C; linker I:N-II:N via Actinocin(9to1); configuration not given here) | inactive
7 | N=c1ccn2c(n1)O[C@H]1[C@@H](O)[C@@H](CO)O[C@H]12 | inactive
8 | N#CC(=C(N)Sc1ccc(N)cc1)c1ccccc1C(F)(F)F | inactive
9 | O=C(CN1C(=O)C2(CCCC2)NC[C@H]1c1cc(F)cc(F)c1)Nc1ccc2c(c1)C[C@@]1(C2)C(=O)Nc2ncccc21 | inactive
10 | COc1ccc([C@@H]2CNC(=O)C2)cc1OC1CCCC1 | inactive
11 | C#C[C@]1(O)CC[C@@H]2[C@@H]3CCc4cc(O)ccc4[C@H]3CC[C@@]21C | 16600 nM (active)
12 | O=C(O)c1ccc(Nc2ncc3c(n2)-c2ccc(Cl)cc2C(c2c(F)cccc2F)=NC3)cc1 | inactive
13 | c1cc(CN2CCCNCCNCCCNCC2)ccc1CN1CCCNCCNCCCNCC1 | inactive
14 | CNC(=O)c1cccc(-c2ccc3c(N4CCOC[C@H]4C)nc(N4CCOC[C@H]4C)nc3n2)c1 | 66.2 nM (active)
15 | Cn1cc(-c2ccc3ncc(Cc4ccc5ncccc5c4)n3n2)cn1 | inactive
16 | CCOC(=O)C=C[C@H](C[C@@H]1CCNC1=O)NC(=O)[C@@H](CC(=O)[C@@H](NC(=O)c1cc(C)on1)C(C)C)Cc1ccc(F)cc1 | inactive
17 | O=C1c2c(O)cccc2[C@@H]([C@@H]2O[C@H](CO)[C@@H](O)[C@H](O)[C@H]2O)c2cc(CO)cc(O)c21 | inactive
18 | COc1cc2c(cc1O)CCC1C2CC[C@@]2(C)C1CC[C@@H]2O (stereo not given in full) | 743 nM (active)
19 | C=CCNC1=C2C[C@@H](C)C[C@H](OC)[C@@H](O)[C@@H](C)C=C(C)[C@H](OC(N)=O)[C@@H](OC)C=CC=C(C)C(=O)NC(=CC1=O)C2=O | 662 nM (active)
20 | O=C1c2cccc(O)c2C(=O)c2c(O)cc(CO)cc21 | inactive

Row | SMILES | Potency
21 | c1cc(N[C@@H]2CCNC2)nc(-c2cnc3ccc(-c4cn[nH]c4)cn23)c1 | 11800 nM (active)
22 | Cc1ccc(-n2[nH]c(C)c(N=Nc3cccc(-c4cccc(C(=O)O)c4)c3O)c2=O)cc1C | 20900 nM (active)
23 | CC(C)OC(=O)[C@H](C)N[P@](=O)(OC[C@H]1O[C@@H](n2ccc(=O)[nH]c2=O)[C@](C)(F)[C@H]1O)Oc1ccccc1 | inactive
24 | NC(=O)Nc1sc(-c2ccc(F)cc2)cc1C(N)=O | 2350 nM (active)
25 | Cn1cnc2c(F)c(Nc3ccc(Br)cc3F)c(C(=O)NOCCO)cc21 | inactive
26 | CCS(=O)(=O)Nc1ccc2[nH]c(O)c(C(=Nc3ccc(CN4CCCCC4)cc3)c3ccccc3)c2c1 | 18700 nM (active)
27 | C=CC[C@@H]1C=C(C)C[C@H](C)C[C@H](OC)[C@H]2O[C@@](O)(C(=O)C(=O)N3CCCC[C@H]3C(=O)O[C@H](C(C)=C[C@@H]3CC[C@H](O)[C@H](OC)C3)[C@@H](C)[C@@H](O)CC1=O)[C@@H](C)C[C@@H]2OC | 2640 nM (active)
28 | CC(=O)O[C@]1(C(C)=O)CC[C@H]2[C@@H]3C=C(C)C4=CC(=O)CC[C@]4(C)[C@@H]3CC[C@@]21C | inactive
29 | COc1cc(C)c(Sc2cnc(NC(=O)c3ccc(CNC(C)C(C)(C)C)cc3)s2)cc1C(=O)N1CCN(C(C)=O)CC1 (stereo not given) | 20900 nM (active)
30 | O=C(NC1CC1)c1cccc(-c2ccc3c(NC(=O)C4CC4)n[nH]c3c2)c1 | 2090 nM (active)
31 | Cc1cc(-c2nnc3n2CCCCC3)c(C)n1-c1ccccc1 | inactive
32 | O=c1ccn([C@@H]2O[C@H](CO)[C@H](O)[C@@H]2F)c(=O)[nH]1 | inactive
33 | C[C@H](CCC(=O)O)[C@H]1CC[C@H]2[C@@H]3[C@H](O)C[C@@H]4C[C@H](O)CC[C@]4(C)[C@@H]3CC[C@]12C | inactive
34 | CCOC(=O)[C@@H](N)Cc1ccc(-c2cc(O[C@H](c3ccc(Cl)cc3-n3ccc(C)n3)C(F)(F)F)nc(N)n2)cc1 | 23500 nM (active)
35 | CC1(C)O[C@@H]2C[C@H]3[C@@H]4CCC5=CC(=O)C=C[C@]5(C)[C@@H]4[C@@H](O)C[C@]3(C)[C@]2(C(=O)CO)O1 | inactive
36 | CCc1c(O)cc(O)c(C(=O)c2ccc(OCCN3CCOCC3)c(OC)c2)c1CC(=O)N(CCOC)CCOC | 1180 nM (active)
37 | CCCNS(=O)(=O)Nc1ncnc(OCCOc2ncc(Br)cn2)c1-c1ccc(Br)cc1 | inactive
38 | C[C@H]1[C@@H](OC(=O)CCC(=O)O)O[C@@H]2O[C@@]3(C)CC[C@@H]4[C@H](C)CC[C@@H]1[C@@]24OO3 | 11800 nM (active)
39 | C=CCNc1c(O)cc2c(O)c1C[C@@H](C)C[C@H](OC)[C@@H](O)[C@@H](C)C=C(C)[C@H](OC(N)=O)[C@@H](OC)C=CC=C(C)C(=O)N2 | 372 nM (active)
40 | CN(C)c1ccc(C(=O)NCCCCCCC(=O)NO)cc1 | 132 nM (active)
